# This is part of a sample that, as a whole, favours compounds with a hit. Of some 83,000 tested, about 20% had one in any assay.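 96-well plates, one dose, 48 hours. Percent growth reported; active if below 10.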 Unmarked numbers belong to inactive results. Calls of active or inactive are those of the source.
# What was measured:
# Test in all cases: NCI-60 one-dose screen, 48 h (100 = growth as untreated, 0 = no growth, -100 = all killed)
# Conditions in all cases: 10 µM
# [1] = test system: HCT-15 colon
# [2] = test system: HT29 colon
# [3] = test system: SNB-75 CNS
# [4] = test system: SNB-19 CNS
# [5] = test system: U251 CNS
# [6] = test system: PC-3 prostate
# [7] = test system: SK-MEL-5 melanoma
# [8] = test system: UACC-62 melanoma
# [9] = test system: LOX IMVI melanoma
# [10] = test system: SK-MEL-28 melanoma
SMILES,growth [1],growth [2],growth [3],growth [4],growth [5],growth [6],growth [7],growth [8],growth [9],growth [10]
Cn1cc(-c2cc(N)n3nc(-c4c[nH]c5ccc(Br)cc45)cc3n2)c2cccnc21,-77% (active),-81.7% (active),-73.1% (active),-83.5% (active),-83.9% (active),-45.9% (active),-98.3% (active),-93.9% (active),-95.6% (active),-95.8% (active)
O=C(CNc1nc(-c2ccccc2)cs1)Nc1ccc(Br)cc1,-89.4% (active),-55.8% (active),-3.24% (active),-99.4% (active),-89.8% (active),-27.8% (active),-99.8% (active),-84.1% (active),-98.7% (active),-96.3% (active)
O=c1[nH]c2ccccc2cc1CSc1ccc(Nc2nccc(-c3ccc4c(c3)OCO4)n2)cc1,84.1%,74.3%,105%,88.7%,75.8%,88.9%,94.5%,96.2%,58.7%,105%
CN(C)c1ccc(/C=C/c2nc3ccccc3c(=O)n2CC(=O)Nc2ccc(Cl)cc2)cc1,42.2%,31.9%,64%,34.8%,39.7%,30.2%,55.7%,70.6%,9.3% (active),66%
O=C(c1ccc(-n2c(=O)[nH]c3ccccc3c2=O)cc1)N1CCOCC1,99.2%,114%,80.9%,95.5%,105%,103%,107%,92.9%,104%,108%
COc1ccc(OC)c(-c2cc(-c3c[nH]c4ccccc34)nc(N)c2C#N)c1,1.05% (active),-12.6% (active),-8.84% (active),11.6%,-1.3% (active),13.1%,-84.8% (active),-8.1% (active),-65.8% (active),4.59% (active)
Brc1ccc(/C=N/Nc2ncnc3sc4c(c23)CCN(Cc2ccccc2)C4)cc1,58.3%,4.77% (active),-7.37% (active),99.9%,61.1%,61.6%,94.8%,90.3%,46.9%,41.9%
COC1=C[C@]23CCC(=O)N2CCc2cc4c(cc2[C@@H]3[C@@H]1OC(=O)CCCC(C)C)OCO4,23.1%,32.2%,120%,28%,43.3%,42.5%,25.9%,61%,7.89% (active),64.4%
O=C(c1ccc(Cl)cc1)C1[C@H](c2ccc(Br)cc2)[C@@H](c2ccccc2)NC12C(=O)Nc1ccc(Br)cc12 (stereo not given in full),-91.6% (active),-54.5% (active),0.834% (active),-51% (active),-79.9% (active),-23.5% (active),-60.3% (active),-83.9% (active),-100% (active),-93.8% (active)
COc1cc(/C=C/C(=O)c2ccc(S(=O)(=O)NCCNc3nc(Nc4ccc(F)cc4)nc(N(C)C)n3)cc2)cc(OC)c1OC,-65.9% (active),-56.7% (active),88.2%,15.6%,-81.2% (active),9.45% (active),32.4%,34.2%,-100% (active),18%
CN1C(=O)N(C)C2SC(N/N=C/c3ccc(F)cc3)=NC21 (stereo not given),26.1%,16.2%,23.7%,43.1%,35.4%,66.2%,26.8%,18.4%,40%,63.5%
S=c1nc(-c2ccccc2)cc(-c2cc3ccccc3nc2Cl)[nH]1,49.7%,67.6%,23.4%,81.2%,83.2%,60.1%,32.1%,43.8%,44.9%,65.2%
Cc1cc(C)nc(SCC(=O)Nc2ccc(S(N)(=O)=O)cc2)n1,104%,118%,127%,94.1%,101%,98.2%,97.2%,96.7%,96.7%,110%
CC(C)C1=C[C@@]23CC[C@@H]4[C@](C)(CCC[C@]4(C)C(=O)NCc4ccccc4)[C@H]2C[C@@H]1[C@H]1C(=O)OC(=O)[C@H]13,9.01% (active),18.8%,69.6%,37.9%,25.1%,33.3%,72.2%,50.2%,-8.46% (active),68.1%
CC(=C(c1ccc(OCCN2CCCCCC2)cc1)c1ccc(OCCN2CCCCCC2)cc1)c1ccc(Cl)cc1,-76% (active),-94.8% (active),-97.2% (active),-99.2% (active),-100% (active),-83.3% (active),-100% (active),-98.3% (active),-100% (active),-98.5% (active)
Cc1cc(C)nc(NS(=O)(=O)c2ccc(N/C(N)=N/c3nccc(-c4cccs4)n3)cc2)n1,97.4%,108%,78.6%,100%,102%,86.6%,96.2%,96.3%,77.8%,106%
O=c1[nH]c2ccccc2cc1CSc1ccc(Nc2nccc(-c3ccc(Cl)cc3)n2)cc1,8.92% (active),0.0418% (active),-41.8% (active),-40.3% (active),-72.3% (active),8.58% (active),48.2%,23.7%,-79.6% (active),43.2%
CCOc1ccc2ncc(C#Cc3cncc(C(=O)Nc4ccc(CN5CCN(C)CC5)c(C(F)(F)F)c4)c3)n2n1,-86.1% (active),-51% (active),-88.8% (active),-63.3% (active),-41.5% (active),-34.9% (active),-83.4% (active),-71.3% (active),-80% (active),-83.1% (active)
CC(=O)Nc1ccc(-n2cnc3cc(-c4ccc(O)cc4)ccc32)cc1F,5.21% (active),-9.81% (active),24.1%,36.2%,16.7%,22.8%,12.5%,13.9%,27.8%,49.4%
O=C(NCCCCCCCCCC[P+](c1ccccc1)(c1ccccc1)c1ccccc1)c1ccc(-n2nc(-c3ccccc3O)nc2-c2ccccc2O)cc1,-90.4% (active),-72.9% (active),-27.1% (active),-93.9% (active),-50% (active),-48.3% (active),-100% (active),-88.9% (active),-96.9% (active),-93.8% (active)
O=C1N/C(=N\c2nccs2)S/C1=C\c1cccs1,17.4%,39.6%,69.6%,30.6%,29.5%,41.3%,-76.9% (active),-18.9% (active),8.62% (active),14.6%
COc1ccc2[nH]c(=O)c(CSc3ccc(Nc4nccc(-c5ccc(Cl)cc5)n4)cc3)cc2c1,97%,104%,110%,71.6%,94.2%,83.2%,98.4%,105%,89%,109%

# — PubChem BioAssay (NCI)
